Where “and” joins values, the source holds several entries; their conditions need not be identical. Equal entries are not always repeated. Inconclusive results are not listed. Calls of active or inactive are those of the source. Unless noted, calls come from the whole dose curve; as a rule, active = well fitted curve in either direction with a large enough effect (not every such curve was filed as active); inconclusive = small, poorly fitted or top-dose-only effect, or another doubt; inactive = flat fitted curve, though single readings scatter.
Legend:
[1] = AP1 Signaling Pathway (AID 357); conditions: ME-180 AP-1-bla reporter, EGF-induced, beta-lactamase ratio, 5 h; note: % is set by controls: 0 for no effect and ±100 for the full control effect
In short: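 ME-180 cells with beta-lactamase reporter under AP-1 response element, stimulated with EC50 EGF; compounds tested in titration series, 5 h at 37 °C. CCF4 substrate added 2.5 h at room temperature; 460/530 nm emission ratio gave %activity and AC50.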

[2] = target: Cytochrome P450 1A2 (Homo sapiens) (UniProt P05177); assay: p450-cyp1a2 (AID 410; calls by dose curve; note: potency is the fitted concentration of half-maximal effect;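 for activity change, negative = inhibition: -100% = full effect of reference inhibitor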); conditions: recombinant CYP1A2, luciferin-ME demethylation, luminescence; series mostly up to 25.6 µM
Cytochrome P450 1A2 (Homo sapiens), sequence (P05177 whole entry, looked up): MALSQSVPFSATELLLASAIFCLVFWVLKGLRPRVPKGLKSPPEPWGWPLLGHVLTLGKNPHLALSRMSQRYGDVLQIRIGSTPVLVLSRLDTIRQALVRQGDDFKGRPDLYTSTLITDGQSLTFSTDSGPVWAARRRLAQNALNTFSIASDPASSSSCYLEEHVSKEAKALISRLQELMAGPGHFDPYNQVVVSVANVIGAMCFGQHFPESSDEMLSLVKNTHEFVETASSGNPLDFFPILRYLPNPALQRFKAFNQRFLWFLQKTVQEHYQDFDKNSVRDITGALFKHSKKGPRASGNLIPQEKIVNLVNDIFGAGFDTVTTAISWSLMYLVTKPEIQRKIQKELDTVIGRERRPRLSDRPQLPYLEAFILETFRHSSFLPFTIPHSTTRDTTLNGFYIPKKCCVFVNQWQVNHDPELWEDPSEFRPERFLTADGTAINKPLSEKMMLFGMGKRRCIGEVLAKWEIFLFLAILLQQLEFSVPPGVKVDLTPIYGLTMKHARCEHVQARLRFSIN
In short: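 Inhibition was calculated relative to 57 uM furafylline (full inhibition). The reaction used human CYP1A2 at 20nM with Luciferin-ME at its Km, 100uM, driven by an NADPH-regenerating system for 60 min at room temperature.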

[3] = NFAT Signaling Pathway (AID 444); conditions: Jurkat NFAT-bla M1, carbachol, beta-lactamase ratio, 5 h;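 note: carbachol stimulus at about its EC50 of 1 µM final; % is set by controls: 0 for no effect and ±100 for the full control effect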
In short: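 Jurkat cells with NFAT-driven β-lactamase reporter and co-expressed M1 receptor, stimulated with carbachol (final 1 uM, ~EC50), compound titration, 5 h at 37 °C. CCF4 loaded 1 h at RT; 460/530 nm ratio gave %activity and AC50.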

[4] = Stat Signaling Pathway (AID 446); conditions: ME-180 SIE beta-lactamase reporter, IL-6 stimulated, 5 h;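 note: ME-180 cervical cancer cells given 40 pM IL-6 alongside compound; SIE-controlled beta-lactamase reporter measured as 460/530 nm FRET emission ratio; % is set by controls: 0 for no effect and ±100 for the full control effect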
In short: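 ME-180 SIE-bla cells; overnight plating; cpd + IL-6 40 pM, 5 h, 37 C; LiveBLAzer 2.5 h RT; 460/530 nm emission ratio. Normalized to 300 pM IL-6 and 125 nM JAK inhibitor controls.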

[5] = target: Glucocorticoid receptor (Homo sapiens) (UniProt P04150); assay: GR-GFP Redistribution (AID 450;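 active = compounds whose dose series gives a full or clear partial fitted curve of increased nuclear translocation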; note: potency is the fitted concentration of half-maximal effect); conditions: U2OS GR-GFP nuclear translocation, laser cytometry, 2 h
Glucocorticoid receptor (Homo sapiens), sequence (P04150 whole entry, looked up, the tested form may be a part): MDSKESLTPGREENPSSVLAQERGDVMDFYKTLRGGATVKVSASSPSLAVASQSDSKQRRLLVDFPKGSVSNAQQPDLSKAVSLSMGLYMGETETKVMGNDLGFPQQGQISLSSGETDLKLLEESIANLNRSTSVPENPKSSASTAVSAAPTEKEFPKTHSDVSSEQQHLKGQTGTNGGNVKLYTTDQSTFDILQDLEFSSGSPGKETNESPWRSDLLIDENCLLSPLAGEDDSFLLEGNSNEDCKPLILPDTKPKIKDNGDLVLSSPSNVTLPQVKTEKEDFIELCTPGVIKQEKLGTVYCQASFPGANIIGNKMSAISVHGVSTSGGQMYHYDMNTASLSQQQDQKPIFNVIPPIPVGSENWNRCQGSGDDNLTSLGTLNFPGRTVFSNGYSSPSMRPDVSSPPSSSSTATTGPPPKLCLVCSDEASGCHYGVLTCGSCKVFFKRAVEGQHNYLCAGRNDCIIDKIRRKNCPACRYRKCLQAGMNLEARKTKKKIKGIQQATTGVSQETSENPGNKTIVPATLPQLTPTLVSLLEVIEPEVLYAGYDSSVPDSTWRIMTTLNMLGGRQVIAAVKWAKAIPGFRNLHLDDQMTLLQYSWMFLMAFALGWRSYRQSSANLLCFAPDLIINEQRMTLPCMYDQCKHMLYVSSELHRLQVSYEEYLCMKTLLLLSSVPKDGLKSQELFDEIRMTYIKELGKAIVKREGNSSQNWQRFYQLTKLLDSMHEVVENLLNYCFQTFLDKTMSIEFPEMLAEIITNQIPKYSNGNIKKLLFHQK

[6] = target: Glucocorticoid receptor (Homo sapiens) (UniProt P04150); assay: GR-EFC Redistribution (AID 451; calls by dose curve; note: potency is the fitted concentration of half-maximal effect); conditions: CHO-K1 GR-EFC translocation, beta-gal luminescence, 2 h
In short: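 CHO-K1 cells expressing nuclear EA and GR-ED fragments of b-gal; compounds titrated up to 46 uM final, 2 h at 37 C. GR nuclear translocation read as complemented b-gal luminescence after 1 h RT detection.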

[7] = target: Lysosomal acid glucosylceramidase (Homo sapiens) (UniProt P04062); assay: Glucocerebrosidase-p2 (AID 348; in the data active = potency below about 10 µM; note: potency is the fitted concentration of half-maximal effect); conditions: purified GBA, blue fluorogenic substrate, 40 min
Lysosomal acid glucosylceramidase (Homo sapiens), sequence (P04062 whole entry, looked up): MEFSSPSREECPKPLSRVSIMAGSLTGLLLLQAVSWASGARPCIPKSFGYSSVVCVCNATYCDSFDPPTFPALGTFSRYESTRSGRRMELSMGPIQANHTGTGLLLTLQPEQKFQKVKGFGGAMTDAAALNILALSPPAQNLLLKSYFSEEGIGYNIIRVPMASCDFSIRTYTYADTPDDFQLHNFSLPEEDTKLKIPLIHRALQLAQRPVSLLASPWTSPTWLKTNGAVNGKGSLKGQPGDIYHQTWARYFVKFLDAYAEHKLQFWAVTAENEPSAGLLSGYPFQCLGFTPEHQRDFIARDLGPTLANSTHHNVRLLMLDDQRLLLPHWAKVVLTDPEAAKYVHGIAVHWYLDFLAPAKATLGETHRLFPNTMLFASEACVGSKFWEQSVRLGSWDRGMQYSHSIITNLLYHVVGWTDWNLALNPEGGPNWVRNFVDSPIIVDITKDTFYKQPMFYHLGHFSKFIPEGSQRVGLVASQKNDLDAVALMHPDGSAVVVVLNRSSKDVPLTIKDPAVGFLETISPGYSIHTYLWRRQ
In short: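 Compounds titrated from 0.6 nM upwards against 0.2 nM enzyme in pH 5.9 citric acid/KH2PO4, taurocholate, tween-20; blue fluorogenic substrate 80 uM, 40 min room temperature, stopped and read Ex 365/Em 440 for AC50.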

[8] = target: Mitogen-activated protein kinase 10 (Mus musculus) (UniProt Q61831); assay: JNK3 AlphaScreen Assay (AID 530); conditions: JNK3 lysate, c-Jun phosphorylation; series mostly up to 57.1 µM;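 note: kinase came from lysate of stimulated human HepG2 cells; signal reports phosphorylation of biotinylated GST-cJun 1-79 at Ser73 with 10 µM ATP; % is set by controls: 0 for no effect and ±100 for the full control effect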
In short: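 qHTS format: compounds tested as titrations against IL-1beta/TNF-alpha-activated HepG2 lysate JNK3 with biotin-GST-cJun substrate and 10 uM ATP at room temperature. Loss of anti-phospho-cJun AlphaScreen signal indicates inhibition.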

[9] = Cell Viability - BJ (AID 421; calls by dose curve;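 note: potency is the fitted concentration of half-maximal effect; cells exposed to compound for 40 hours at 37 °C before readout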); conditions: BJ fibroblast viability, qHTS
In short: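 Luminescent ATP signal (CellTiter-Glo, 20 min at room temperature) served as the read-out of viable BJ cells after 40 hours of compound treatment. Responses were scaled between DMSO and 100 uM tamoxifen, and AC50 values were obtained by Hill modeling.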

[10] = Cell Viability - Hek293 (AID 427;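 active = compounds whose dose-response curve shows a full or clear partial loss of cell viability, called from curve shape rather than a numeric limit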;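 note: potency is the fitted concentration of half-maximal effect; cells exposed to compound for 40 hours at 37 °C before reading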); conditions: qHTS
In short: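 Luminescent ATP read-out (CellTiter-Glo, 20 min RT) after 40 hr compound exposure at 37 °C in complete medium. Signal normalized to DMSO (basal) and 100 uM tamoxifen (100% inhibition); concentration-response fitted with the standard Hill equation to give AC50.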

[11] = Cell Viability - HepG2 (AID 433; calls by dose curve;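 note: potency is the fitted concentration of half-maximal effect; potency for ATP loss meaning cytotoxicity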); conditions: qHTS
In short: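 In this qHTS format, a 40 h, 37 °C compound incubation of HepG2 cells in complete medium precedes a 20 min CellTiter-Glo step at room temperature. Tamoxifen and doxorubicin serve as positive controls; Hill-equation fits yield AC50.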

[12] = Cell Viability - NIH 3T3 (AID 541; active = well fitted cell-killing curve with a large enough effect; note: potency is the fitted concentration of half-maximal effect; nearly all actives have a fitted effect of over 25% in size); conditions: NIH 3T3 cell viability, qHTS; activity change, negative = cytotoxicity: at 92.2 µM (top of the series)
In short: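 AC50 values reflect concentration-dependent loss of intracellular ATP in NIH 3T3 cells after 40 hr treatment in complete culture medium, quantified by luciferase-based luminescence.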

[13] = Cell Viability - SH-SY5Y (AID 544; active = well fitted cell-killing curve with a large enough effect; note: potency is the fitted concentration of half-maximal effect; nearly all actives have a fitted effect of over 55% in size); conditions: SH-SY5Y neuroblastoma cell viability; series mostly up to 92.2 µM
In short: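 Cytotoxicity is scored as a concentration-dependent fall in intracellular ATP in human SH-SY5Y cells treated 40 hr in complete culture medium. Potency is expressed as AC50 from a Hill equation fit.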

[14] = Cell Viability - Renal Proximal Tubule (AID 545; active = well fitted cell-killing curve with a large enough effect; note: potency is the fitted concentration of half-maximal effect; nearly all actives have a fitted effect of over 40% in size); conditions: renal proximal tubule cells viability, primary cells of rat origin; series mostly up to 91.7 µM
In short: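 In this qHTS format, normal rat kidney-derived proximal tubule cells in complete culture medium receive compound titrations, then sit 40 hours at 37 °C before luciferase-based ATP quantitation; potency is reported as AC50 from concentration-response curves.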

NS(=O)(=O)c1cc2c(cc1Cl)NC(CSCc1ccccc1)=NS2(=O)=O
inactive: activity change, negative = inhibition ([1]; at 17.2 µM (top of the series)) -6.04% and -5.71% | Potency [2] | activity change, negative = inhibition ([3]; at 17.2 µM (top of the series)) -9.25% and 1.09% | activity, negative = inhibition ([4]; at 17.2 µM (top of the series)) -11% and 0.218% | Potency [5] > 20.6 µM | Potency [6] > 20.6 µM

Cc1cccc(Nc2cc(Cl)nc(SCC(=O)O)n2)c1C
inactive: Potency [7] > 11.4 µM | activity change, negative = inhibition ([1]; at 7.69 µM (top of the series)) 3.12% | Potency [2] | activity change, negative = inhibition ([3]; at 7.69 µM (top of the series)) 11.7% | activity, negative = inhibition ([4]; at 7.69 µM (top of the series)) 0.678% | Potency [5] > 46 µM | Potency [6] > 46 µM and > 9.22 µM

c1ccc(CN(CC2=NCCN2)c2ccccc2)cc1
inactive: activity change, negative = inhibition ([1]; at 17.2 µM (top of the series)) 6.18% and 2.47% and 4.31% | Potency [2] | activity, negative = inhibition ([4]; at 17.2 µM (top of the series)) -2.58% and 2.91% and -16.4% | Potency [8]

CC1=C(CC(=O)O)c2cc(F)ccc2/C1=C\c1ccc(S(C)=O)cc1 (stereo not given)
active: Potency [2] 12.6 µM and 3.98 µM
inactive: activity change, negative = inhibition ([1]; at 17.2 µM (top of the series)) 6.13% | activity change, negative = inhibition ([1]; at 38 µM (top of the series)) -0.0105% | activity change, negative = inhibition ([3]; at 38 µM (top of the series)) 2.92% | activity, negative = inhibition ([4]; at 17.2 µM (top of the series)) 0.939% | activity, negative = inhibition ([4]; at 38 µM (top of the series)) 9.67% | Potency [5] > 46 µM and > 20.6 µM | Potency [6] > 46 µM and > 20.6 µM

CC(C)C(=O)c1c(C(C)C)nn2ccccc12
active: Potency [2] 1.26 µM and 631 nM
inactive: activity change, negative = inhibition ([1]; at 38 µM (top of the series)) -2.6% | activity change, negative = inhibition ([3]; at 38 µM (top of the series)) -1.94% | activity, negative = inhibition ([4]; at 38 µM (top of the series)) 2.52% | Potency [8]

C[C@]12CC[C@@H]3c4ccc(O)cc4CC[C@H]3[C@@H]1CCC2=O
inactive: activity change, negative = inhibition ([1]; at 17.2 µM (top of the series)) -1.97% | activity change, negative = inhibition ([3]; at 17.2 µM (top of the series)) -19.8% | activity, negative = inhibition ([4]; at 17.2 µM (top of the series)) -23.3%

COC(=O)C1=C(C)NC(C)=C(C(=O)OC)C1c1ccccc1[N+](=O)[O-]
inactive: activity change, negative = inhibition ([1]; at 17.2 µM (top of the series)) -27.7% | Potency [9] > 92 µM | Potency [10] > 92 µM | Potency [11] > 92 µM | activity change, negative = inhibition ([3]; at 17.2 µM (top of the series)) -7.96% | activity, negative = inhibition ([4]; at 17.2 µM (top of the series)) -12.5% and -20.9% | activity, negative = inhibition ([4]; at 38 µM (top of the series)) -13.9% | Potency [5] > 46 µM and > 20.6 µM | Potency [6] > 46 µM and > 20.6 µM | Potency [8]
active: Potency [12] 2 µM | Potency [13] 25.1 µM | Potency [14] 31.6 µM

CN1[C@@H]2CC(OC(=O)[C@H](CO)c3ccccc3)C[C@H]1[C@@H]1O[C@@H]12 (stereo not given in full)
inactive: activity change, negative = inhibition ([1]; at 17.2 µM (top of the series)) -6.51% | activity, negative = inhibition ([4]; at 17.2 µM (top of the series)) 3.51%
active: activity change, negative = inhibition ([3]; at 17.2 µM (top of the series)) -78.1%

Cc1ncc([N+](=O)[O-])n1CC(O)CCl (stereo not given)
inactive: activity change, negative = inhibition ([1]; at 17.2 µM (top of the series)) 0.517% | activity change, negative = inhibition ([3]; at 17.2 µM (top of the series)) -27.2% | activity, negative = inhibition ([4]; at 17.2 µM (top of the series)) 0.729% | Potency [5] > 20.6 µM

CNCCC(Oc1ccc(C(F)(F)F)cc1)c1ccccc1 (stereo not given)
inactive: activity change, negative = inhibition ([1]; at 17.2 µM (top of the series)) 21.9% | activity, negative = inhibition ([4]; at 17.2 µM (top of the series)) 4.05%
